The text below walks through data of paper PMC4552634, “A New Set of Chemical Starting Points with Plasmodium falciparum Transmission-Blocking Potential for Antimalarial Drug Discovery” (PLoS ONE, 2015).

Each structure is given as a SMILES string. The campaign covered roughly 13,000 compounds. About 3,200 (25%) showed an effect of 50% or more. The list shows a part of the results.

A word on the % Inhibition: it is the change of the read-out against control, counted positive when it falls.

The test system of this experiment is P. falciparum stage V gametocytes. More on the design: BacTiter-Glo ATP luminescence viability of purified stage V gametocytes in 384-well plates, per cent inhibition versus DMSO. To be noted: 48 h, 5 µM; inhibitor.
`O=C(/C=C/c1ccc(Cl)c(Cl)c1)NCCCCCN1CCCC(CNC(=O)/C=C/c2ccccc2)C1` (stereo not drawn) [TCMDC-139582]: the “% Inhibition” value was determined as 30.13%.
Regarding `CCN(CC)CCNc1nc(C=Cc2ccc(Cl)cc2)nc2cc3ccccc3cc12` [TCMDC-125777], the “% Inhibition” value stood at 86.86%.
Consider `CC1CN(c2cnn(C/C=C/c3ccc(NC(=O)c4ccc(Cl)cc4)cc3)c(=O)c2Cl)CC(C)N1` (stereo not drawn) [TCMDC-132469], for which the “% Inhibition” value was determined as 77.2%.
In the case of `COc1ccc2c(N/N=C/c3ccccc3[N+](=O)[O-])cc(C)nc2c1` [TCMDC-142088] it was -15.58%; in that of `CCCCCN1CCCC(NS(=O)(=O)c2ccc(C(=O)Nc3ccc(C(F)(F)F)cc3)cc2)C1` (stereo not drawn) [TCMDC-133677], 16.66%.
Then `Cc1cccc(CN2CCCC3(CCN(Cc4ccccc4O)C3)C2)c1` (stereo not drawn) [TCMDC-124654], with 29.07%; and `O=C(N[C@H]1CCN(Cc2ccc(OCCCN3CCCCC3)cc2)C1)c1ccc(Oc2ccccc2)cc1` [TCMDC-141773], with 88.22%; and `CC(C)[C@@H](C(=O)NCc1cccc(C(F)(F)F)c1)N1C(=O)CCC1C(=O)Nc1ccc([N+](=O)[O-])cc1` (stereo partly drawn) [TCMDC-141408], with -12.94%.
Then `CN(Cc1cnc2nc(N)nc(N)c2n1)c1ccc(C(=O)N[C@@H](CCC(=O)O)C(=O)O)cc1` [TCMDC-125858], with -8.966%; and `Cc1cccc2nc(-c3ccc(-c4cccc(CNCCCNS(C)(=O)=O)c4)s3)[nH]c12.O=C(O)C(F)(F)F` [TCMDC-133078], with -8.111%.
Turning to `CCCCN1CC[C@@H](CCC(O)c2ccnc3ccc(OCCC(C)C)cc23)[C@@H](CC)C1` (stereo partly drawn) [TCMDC-131481], the “% Inhibition” value came out at 66.25%.
With `CCCCCCCN1CC[C@@H](CCCc2ccnc3ccc(OCCN4CCOCC4)cc23)[C@@H](CC)C1` [TCMDC-139815], the “% Inhibition” value is reported as 43.2%.
In the case of `COc1ccc(CCc2ccc(-c3c(C)[nH]c(C)c(Cl)c3=O)cc2)cc1OC` [TCMDC-135789] it was 86.31%; in that of `CCN(CC)CCN1C(=O)c2oc3ccc(F)cc3c(=O)c2C1c1cccc(Cl)c1` (stereo not drawn) [TCMDC-124911], 13.72%; in that of `CCCCCCCc1c(C)[nH]c2cc(OC)ccc2c1=O` [TCMDC-137173], 75.71%.
Then `O=C(Nc1cccc(CN2CCCN(Cc3cccc(O)c3)CC2)c1)c1cc2ccccc2s1` [TCMDC-141875], with -26.68%; and `Cc1ccccc1Cn1ccc2c3c(N)nc(N)nc3ccc21` [TCMDC-137812], with 70.17%; and `Clc1ccc(Sc2cncnc2N2CCOCC2)cc1` [TCMDC-137279], with 19.11%.
In the case of `COc1ccccc1Cc1c(C)nc2nc(N)nc(N)c2c1C` [TCMDC-137247] it was 65.53%; in that of `O=C(Cc1ccc[n+]([O-])c1)Nc1ccc(-c2cccc(-c3nc4cc(C(F)(F)F)ccc4[nH]3)c2)cc1` [TCMDC-136991], -49.92%.
Regarding `FC(F)(F)c1ccc(COc2cc(Cl)ccc2Cn2ccnc2)cc1` [TCMDC-137640], the “% Inhibition” value is -9.557%.
In the case of `O=C(/C=C/c1cccc2ccccc12)NCCCCCN1CCC(c2c[nH]c3ccccc23)CC1` [TCMDC-139208] it was 101.3%; in that of `COc1ccc2c(c1)nc(CN=C(N)N)n2Cc1ccc(Cl)cc1` [TCMDC-142042], 28.73%; in that of `Cc1cccc2nc(-c3ccc(-c4ccc(CNCC5CCCO5)cc4)s3)[nH]c12.O=C(O)C(F)(F)F` (stereo not drawn) [TCMDC-133101], 42.96%.
Then `CC(C)(C)c1nn(-c2ccccc2)c2[nH]c(=O)c(CNCc3ccccc3)cc12` [TCMDC-123911], with -3.272%.
Then `COC(=O)c1ccc(NC(=O)Nc2cccc(CCNCc3ccccc3)c2)cc1` [TCMDC-141910], with 76.66%; and `COc1ccc2nccc([C@@H](O)CN3CCC(NCc4cc5ccccc5s4)CC3)c2c1` [TCMDC-140684], with 1.924%.
For `COc1cccc2cc(C(=O)N[C@@H](CC(C)C)C(=O)NC(/C=N/NC(=O)c3ccccc3)CCc3ccccc3)oc12` (stereo partly drawn) [TCMDC-135434], the “% Inhibition” value came out at -2.183%.
In the case of `CCCCC(CCCC)CN1C(=O)C(c2ccccc2)(c2ccccc2)N=C1N` [TCMDC-136878] it was -47.08%.
In the case of `Cc1cccc2nc(-c3ccc(-c4ccc(CNCc5cccc(N)c5)cc4)s3)[nH]c12.O=C(O)C(F)(F)F` [TCMDC-132932] it was -65.22%; in that of `CC(C)N1CCC(N(Cc2ccc(-c3ccc(C(F)(F)F)cc3)cc2)C(=O)Cn2c(CCc3cccc(F)c3F)cc(=O)c3ccccc32)CC1` [TCMDC-141141], 111.4%.
In the case of `CN1CCC(Oc2ccc(Nc3nccc(NCC(O)c4ccccc4)n3)cc2Cl)CC1` (stereo not drawn) [TCMDC-136471] it was 60.18%; in that of `COc1ccc(N2CCc3c(-c4cccc5cnccc45)cc(C)nc32)c(C)c1` [TCMDC-136362], -0.3846%.
In the case of `CN(C)c1ccc(NC(=O)Nc2ccnc3ccc(Br)cc23)cc1` [TCMDC-139326], the “% Inhibition” value is recorded as -66.68%.
Turning to `COc1ccc(N2CCN(CCCCNC(=O)c3ccc(/C=C/c4ccc(Cl)c(Cl)c4)cc3)CC2)c(OC)c1` [TCMDC-138175], the “% Inhibition” value is listed as -78.16%.
Then `Cc1cnc(NCC2CCCCC2)nc1N[C@@H](CC(C)C)C(=O)Nc1ccccc1` [TCMDC-134751], with -31.13%; and `COc1ccc2nccc(N(C)CC3(O)CCN(CCc4ccc5c(c4)OCCO5)CC3)c2n1` [TCMDC-141473], with 35.78%; and `C=CCN1C(=O)c2[nH]nc(-c3cc(C)c(C)cc3O)c2C1c1cccc(Br)c1` (stereo not drawn) [TCMDC-124621], with 9.594%.
With `CN1CCC(Oc2cc(NC(=O)Nc3ccc(-c4ccncc4)c(C(F)(F)F)c3)ccc2Cl)CC1` [TCMDC-139223], the “% Inhibition” value is -12.77%.
Then `COc1ccc2nc(C)cc(Nc3ccc(Cl)c(Cl)c3)c2c1` [TCMDC-124166], with 19.57%; and `COc1ccc(S(=O)(=O)NC2CCN(c3ccnc4cc(Cl)ccc34)C2)cc1` (stereo not drawn) [TCMDC-133649], with 9.561%; and `NC(=O)c1cccc(C(=O)Nc2ccc(-c3cccc(-c4nc5ccc(F)cc5[nH]4)c3)cc2)c1` [TCMDC-132196], with -0.7681%.
In the case of `COc1ccc(C2SCC(=O)N2CCc2ccc(OC)c(OC)c2)cc1` (stereo not drawn) [TCMDC-125738] it was 0.3725%.
Turning to `CC(CN1CCN(C)CC1)C(=O)Nc1ccc(-c2ccc(-c3nc4ccc(C(F)(F)F)cc4[nH]3)cc2)cc1` (stereo not drawn) [TCMDC-137153], the “% Inhibition” value was -5.664%.
As to `OCC1CCN(Cc2cccc(-c3ccc(-c4nc5ccc(C(F)(F)F)cc5[nH]4)cc3)c2)CC1` [TCMDC-133123], the “% Inhibition” value is reported as 76.36%.
Then `Cc1nc(NCCc2cnc[nH]2)cc(NCc2ccccc2)n1` [TCMDC-135164], with -1.635%; and `CCCN(CC(=O)NCCc1ccccc1)c1ccc(C#N)c2ccccc12` [TCMDC-135545], with -10.84%; and `CCCCN1CCCN(Cc2cccc(NC(=O)c3ccc(-c4ccccc4)cc3)c2)CC1` [TCMDC-141844], with -70.1%.
Then `O=C(CC(=O)C(F)(F)F)c1ccc2c(c1)OCO2` [TCMDC-125824], with -11.59%; and `Cn1nc(-c2cccc(CNCCc3cccs3)c2)c2cnc(NC3CCCC3)nc21` [TCMDC-135031], with 12.01%.
In the case of `c1ccc(Oc2ccc(Nc3ccnc(Nc4cccc(CNCCCN5CCOCC5)c4)n3)cc2)cc1` [TCMDC-138615] it was 95.32%.
For the molecule `COc1ccc(Nc2nc(C)cc(NCc3ccc(-c4c(C)noc4C)cc3)n2)cc1` [TCMDC-134024], the “% Inhibition” value was -1.002%.
In the case of `COCCn1c(-c2nc(-c3ccc(F)cc3)cnc2N)nc2ccccc21` [TCMDC-138875], the “% Inhibition” value is 21.39%.
For the molecule `COc1cccc(-c2ccc(C(=O)NCC3CCCN(Cc4cccc(C(F)(F)F)c4)C3)s2)c1` (stereo not drawn) [TCMDC-134361], the “% Inhibition” value was 72.66%.
In the case of `CN(CCc1ccccc1)c1ncc(-c2ccccc2CNCc2ccccc2O)cn1` [TCMDC-132575] it was 53.28%; in that of `Cc1cc2cc(-c3ccc(CN)cc3)ccc2nc1N` [TCMDC-137774], 101.7%.
For `CN(c1ccc(NC(=O)Nc2cc(C(C)(C)C)on2)cc1)c1ccnc(NCCOC(=O)Nc2cc(C(C)(C)C)on2)n1` [TCMDC-141707], the “% Inhibition” value came to 55.26%.
In the case of `COc1ccc(NCc2cccc(-c3cccc(CNCCc4ccccc4)c3)c2)cc1` [TCMDC-140485] it was -4.016%; in that of `COc1ccc2nccc([C@@H](O)CN3CCC(NCCOc4ccccc4C#N)CC3)c2c1` [TCMDC-140712], 9.495%; in that of `N#Cc1ccc(-c2ccc(C(=O)NCCCCN3CCC(n4cnc5ccccc54)CC3)cc2)cc1` [TCMDC-138796], -25.18%.
Then `O=C(NCCN1CCCCC1)N1CCCN(c2ncnc3cc(-c4ccccc4)sc23)CC1` [TCMDC-134392], with 3.881%.
Then `CCOCc1cnc(C)nc1NCC(=O)c1c(C)[nH]c2cc(C)ccc12` [TCMDC-124067], with -5.397%; and `CCC(=O)NC(c1ccco1)c1cc(Cl)c2cccnc2c1O` (stereo not drawn) [TCMDC-123650], with -55.25%; and `CCOc1ccccc1C1C(C(=O)C(C)(C)C)N2c3ccc(Br)cc3C=CC2C12C(=O)c1ccccc1C2=O` (stereo not drawn) [TCMDC-125079], with 103.1%.
Regarding `Cc1cccc2nc(-c3ccc(-c4cccc(CNC5CCN(C)CC5)c4)s3)[nH]c12.O=C(O)C(F)(F)F` [TCMDC-132736], the “% Inhibition” value is on record as 105.5%.
In the case of `O=C(NCCN1Cc2ccccc2C1=O)c1ccc(Oc2ccc(C(=O)NCCN3Cc4ccccc4C3=O)cc2)cc1` [TCMDC-125669] it was 22.87%.
